The source of these data is PubChem BioAssay (Tox21).

Results filed as inconclusive are left out. Where a structure was tested more than once in an assay, its records may differ in their call. The source made the active and inactive calls. Unless noted, the call rests on the fitted dose curve.

The nature of assay [1]: Nuclear factor erythroid 2-related factor 2/antioxidant responsive element (Nrf2/ARE) small molecule agonists: qHTS cell viability counter screen in human keratinocytes (AID 1919968; active means well fitted curve in the direction sought with a large enough effect in the repeat runs; an effect the other way counts as inactive or inconclusive; further: nearly all actives have a fitted effect of over 55% in size). In short, it runs like this:
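HaCaT ARE reporter line, 1,500 cells/well; 5 h settle, 37 C/5% CO2; cpd in DMSO pinned; 23 h exposure; CellTiter-Fluor, 1 h; fluorescence.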

Assay [2] is described as follows: Nuclear factor erythroid 2-related factor 2/antioxidant responsive element (Nrf2/ARE) small molecule agonists: luciferase reporter gene qHTS assay in human keratinocytes (AID 1919969). Further: nearly all actives have a fitted effect of over 35% in size. Further: potency means the concentration at half of the fitted maximal effect.
Assay [3] has as its target Gonadotropin-releasing hormone receptor (Homo sapiens) (UniProt P30968). The experiment in a line: Human gonadotropin-releasing hormone receptor (GnRHR) small molecule agonists, calcium flux assay in GnRHR-HEK293 cells (AID 1920063). Further: nearly all actives have a fitted effect of over 35% in size. In short, it runs like this:
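GnRHR-HEK293, 1500 cells/well, 18 h 37 C/5% CO2; Ca dye 1 h 37 C; cpd pinned (DMSO), agonist mode; kinetic FL 480/540, 3 min, 1 s reads; 15 conc, n=3.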
For orientation: Calcium assays in cells follow changes in intracellular calcium, usually with a dye or a luminescent sensor.

In assay [4] the target is KiSS-1 receptor (Homo sapiens) (UniProt Q969F8). Description: Human kisspeptin (KISS1R) small molecule agonists, calcium flux assay in KISS1R-HEK293 cells (AID 1920064; active means well fitted curve in the direction sought with a large enough effect in the repeat runs; an effect the other way counts as inactive or inconclusive). Summed up: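 Stable human KISS1R HEK293 line; 18 h plating, 37 C/5% CO2; calcium dye 1 h 37 C; compound pin transfer; kinetic fluorescence Ex/Em 480/540, 3 min.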
Chain of KiSS-1 receptor (Homo sapiens) (Q969F8 whole entry, looked up): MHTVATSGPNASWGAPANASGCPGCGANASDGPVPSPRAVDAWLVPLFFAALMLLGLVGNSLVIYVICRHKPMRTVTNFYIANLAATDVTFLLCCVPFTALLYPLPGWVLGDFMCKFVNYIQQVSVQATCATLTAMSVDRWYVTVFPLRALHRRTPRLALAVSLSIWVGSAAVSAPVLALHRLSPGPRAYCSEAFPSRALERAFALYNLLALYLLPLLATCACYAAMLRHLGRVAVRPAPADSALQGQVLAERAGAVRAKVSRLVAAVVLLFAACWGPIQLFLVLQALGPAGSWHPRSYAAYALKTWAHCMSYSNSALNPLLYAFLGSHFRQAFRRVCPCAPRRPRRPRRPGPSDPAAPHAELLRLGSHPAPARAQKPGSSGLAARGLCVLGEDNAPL
A short description of assay [5]: G protein-coupled receptor (GPCR) small molecule agonists, calcium flux assay: HEK293 wild type cell line counter screen (AID 1920065). Summed up:
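Kinetic fluorescence at Ex/Em 480/540, recorded every second over 3 min, served as the read-out after compound addition. Each compound was tested at 15 concentrations in triplicate on cells pre-loaded with calcium dye for 1 h.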

Assay [6] can be described thus: p53 small molecule agonists, cell-based qHTS assay with human liver microsomes (AID 1963577). Summed up: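 Fluorescence of the beta-lactamase reporter in p53RE-bla cells, detected with LiveBLAzer substrate (2 h, room temperature, dark), served as the read-out after 16 h compound exposure at 37 C with human liver microsomes and NADPH, each 0.5 mg/mL final.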
A short description of assay [7]: p53 small molecule agonists, cell-based qHTS assay with rat liver microsomes (AID 1963578). Summed up: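 Cells carrying a p53 response element–beta-lactamase reporter were plated and rested 5 h, then dosed with compound in DMSO plus rat liver microsomes and NADPH, each at 0.5 mg/mL final. After 16 h at 37 C, LiveBLAzer substrate was added for 2 h.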
In general terms: In qHTS, concentration-response curves come from the screen itself.

Assay [8] is described as follows: p53 small molecule agonists, cell-based qHTS assay with human liver microsomes: qHTS cell viability counter screen (AID 1963579). Further: nearly all actives have a fitted effect of over 45% in size. In short, it runs like this:
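Cytotoxicity counter screen: p53RE-bla, 4,000 cells/well; 5 h settle, 37 C/5% CO2; cpd + HLM 0.5 mg/mL + NADPH 0.5 mg/mL (final); 16 h, 37 C; CellTiter-Glo, 30 min RT, luminescence.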

Assay [9] in a line: p53 small molecule agonists, cell-based qHTS assay with rat liver microsomes: qHTS cell viability counter screen (AID 1963580). Further: nearly all actives have a fitted effect of over 45% in size. Summed up:
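Intracellular ATP, by CellTiter-Glo luminescence, defines viability. HCT-116 p53RE-bla cells, 4,000 per well, were compound-treated in the presence of rat liver microsomes and NADPH for 16 h at 37 C.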

Assay [10] is described as follows: p53 small molecule agonists, cell-based qHTS assay: qHTS cell viability counter screen (AID 1963581). Further: nearly all actives have a fitted effect of over 45% in size. In short, it runs like this: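 HCT-116 p53RE-bla cells, 4,000/well, plated 5 h before compound pin transfer; 16 h at 37 C; bla substrate 2 h RT; then CellTiter-Glo, 30 min RT, luminescence.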
Assay [11] can be described thus: p53 small molecule agonists, cell-based qHTS assay (AID 1963582; active means well fitted activation curve with a large enough effect in the signal ratio in the repeat runs, not every such curve was filed as active; the % refers to the signal ratio). Summed up: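 Reporter line: p53RE-bla. Pre-incubation 5 h, 37 C, 5% CO2; compound (DMSO, pin tool) 16 h, 37 C; B/G FRET substrate 2 h RT; fluorescence intensity read.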
The target in assay [12] is 5-hydroxytryptamine receptor 2A (Homo sapiens) (UniProt P28223). Description: 5-hydroxytryptamine receptor 2A (HTR2A) small molecule antagonists, cell-based qHTS assay (AID 1963586). Further: nearly all actives have a fitted effect of over 45% in size. In short, it runs like this:
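Antagonist-mode intracellular calcium assay: DOI (4 nM) added after 5 min compound pre-incubation at room temperature to dye-loaded HTR2A-CHO cells. Fluorescence followed for 3 min, sampled every second.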

Assay [13] has the same target. The experiment in a line: 5-hydroxytryptamine receptor 2A (HTR2A) small molecule agonists, cell-based qHTS assay (AID 1963587). Further: nearly all actives have a fitted effect of over 30% in size. In short, it runs like this:
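Kinetic calcium-flux fluorescence (2 min, 1 sec intervals) after compound addition in agonist mode. HTR2A-CHO cells were cultured 18 h, then dye-loaded 1 h at 37 C.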

Assay [14] addresses Muscarinic acetylcholine receptor M1 (Homo sapiens) (UniProt P11229). Description: Cholinergic receptor muscarinic 1 (CHRM1) small molecule agonists, cell-based qHTS assay (AID 1963589). Further: nearly all actives have a fitted effect of over 35% in size. In short, it runs like this:
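Human M1 in stable CHO line; 18 h plating, 1 h dye load 37 C; cpd added (agonist mode); Ca2+ fluorescence kinetic read, 1 s intervals; 15 conc, 3 runs.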

The nature of assay [15]: cAMP Responsive Elements (CRE) small molecule agonists, cell-based qHTS assay (AID 1963590). In short, it runs like this:
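HEK 293T CRE-bla, 2,000 cells/well, 18 h preincubation 37 C/5% CO2; cpds (DMSO) pinned, 3 h; LiveBLAzer B/G FRET substrate, 2 h RT.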

Assay [16] can be described thus: cAMP Responsive Elements (CRE) small molecule antagonists, cell-based qHTS assay (AID 1963591; active means well fitted inhibition curve with a large enough effect in the signal ratio in the repeat runs, not every such curve was filed as active; the % refers to the signal ratio). Summed up: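 Beta-lactamase reporter read by FRET substrate (LiveBLAzer B/G) after 2 h at room temperature. CRE-bla HEK293T cells had received compound plus 0.25 uM (final) NKH477 for 3 h at 37 °C.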
In assay [17] the target is Beta-2 adrenergic receptor (Homo sapiens) (UniProt P07550). The experiment in a line: Adrenergic beta2 receptor (ADRB2) small molecule antagonists, cell-based qHTS assay (AID 1963592). Further: series mostly up to about 92 µM; nearly all actives have a fitted effect of over 50% in size. Summed up:
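Cells (CHO, stable ADRB2 overexpression) incubated 18-20hr at 37C; compounds added from DMSO; agonist mix (1nM isoproterenol, 100uM IBMX, 25uM Ro-20-1724) added; 0.5hr RT; d2-cAMP and anti-cAMP-cryptate added; 1hr RT; 665/615 nm read.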

Assay [18] deals with D(2) dopamine receptor (Homo sapiens) (UniProt P14416). The experiment in a line: Dopamine D2 receptor (DRD2) small molecule agonists, cell-based qHTS assay (AID 1963594). Further: nearly all actives have a fitted effect of over 35% in size. In short, it runs like this: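 cAMP accumulation in DRD2-HEK293 cells measured by HTRF after 1 h detection; compounds added 10 min before NKH477 (200nM […]) forskolin-analogue stimulation, 30 min at room temperature, with Ro20-1724 present at 0.1 mM final.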
Chain of D(2) dopamine receptor (Homo sapiens) (P14416 whole entry, looked up): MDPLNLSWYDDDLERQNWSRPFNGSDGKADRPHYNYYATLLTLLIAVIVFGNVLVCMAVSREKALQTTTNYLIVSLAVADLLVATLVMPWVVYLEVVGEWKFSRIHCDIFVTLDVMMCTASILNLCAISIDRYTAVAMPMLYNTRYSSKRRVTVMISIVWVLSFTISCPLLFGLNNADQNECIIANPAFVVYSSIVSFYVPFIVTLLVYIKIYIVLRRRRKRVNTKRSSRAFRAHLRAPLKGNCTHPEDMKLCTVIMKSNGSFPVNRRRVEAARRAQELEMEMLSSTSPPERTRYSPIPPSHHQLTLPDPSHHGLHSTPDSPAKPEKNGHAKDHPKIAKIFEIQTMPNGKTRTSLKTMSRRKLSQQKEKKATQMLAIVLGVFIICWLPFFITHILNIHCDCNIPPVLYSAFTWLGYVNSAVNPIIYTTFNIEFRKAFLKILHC

Assay [19] has the same target. The experiment in a line: Dopamine D2 receptor (DRD2) small molecule antagonists, cell-based qHTS assay (AID 1963595; active means well fitted inhibition curve with a large enough effect in the signal ratio in the repeat runs, with a control signal flat; the % refers to the signal ratio). Summed up: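 HEK293 cells stably expressing DRD2, preincubated with 0.1 mM Ro20-1724 and compounds 10 min, were stimulated with 200 nM NKH477 plus 12 nM quinpirole for 30 min at room temperature; cAMP measured by HTRF (665/620 nm).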
Assay [20] deals with Muscarinic acetylcholine receptor M1 (Homo sapiens) (UniProt P11229). The experiment in a line: Cholinergic receptor muscarinic 1 (CHRM1) small molecule antagonists, cell-based qHTS assay (AID 1963588). Further: nearly all actives have a fitted effect of over 40% in size. In short, it runs like this:
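CHRM1-CHO calcium-flux assay, antagonist mode. Cells were seeded 18 h, dye-loaded 1 h at 37 C and given compound for 5 min at RT, then acetylcholine was added at 50nM. FDSS fluorescence was read 3 min; 15 concentrations, three runs.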

Chain of Beta-2 adrenergic receptor (Homo sapiens) (P07550 whole entry, looked up): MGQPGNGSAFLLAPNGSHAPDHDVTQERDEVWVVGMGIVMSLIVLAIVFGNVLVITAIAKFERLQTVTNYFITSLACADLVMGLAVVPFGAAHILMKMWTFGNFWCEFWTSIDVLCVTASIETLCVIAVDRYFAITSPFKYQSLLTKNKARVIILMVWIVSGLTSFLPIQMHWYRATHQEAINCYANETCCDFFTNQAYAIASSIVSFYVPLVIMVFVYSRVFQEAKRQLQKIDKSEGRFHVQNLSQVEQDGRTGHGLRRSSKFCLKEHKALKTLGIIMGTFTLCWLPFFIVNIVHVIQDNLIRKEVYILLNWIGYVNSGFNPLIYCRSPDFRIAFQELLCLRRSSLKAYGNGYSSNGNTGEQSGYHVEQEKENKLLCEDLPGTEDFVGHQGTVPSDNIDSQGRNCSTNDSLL
Chain of Gonadotropin-releasing hormone receptor (Homo sapiens) (P30968 whole entry, looked up): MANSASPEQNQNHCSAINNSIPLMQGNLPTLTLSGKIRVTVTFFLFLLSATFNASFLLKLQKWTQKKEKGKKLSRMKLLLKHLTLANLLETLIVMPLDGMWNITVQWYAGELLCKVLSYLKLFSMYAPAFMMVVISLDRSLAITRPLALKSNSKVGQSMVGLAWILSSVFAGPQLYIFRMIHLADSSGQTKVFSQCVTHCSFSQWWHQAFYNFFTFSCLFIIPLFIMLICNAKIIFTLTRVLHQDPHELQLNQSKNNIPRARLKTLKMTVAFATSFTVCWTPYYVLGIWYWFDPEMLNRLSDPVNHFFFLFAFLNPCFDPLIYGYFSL
Chain of 5-hydroxytryptamine receptor 2A (Homo sapiens) (P28223 whole entry, looked up): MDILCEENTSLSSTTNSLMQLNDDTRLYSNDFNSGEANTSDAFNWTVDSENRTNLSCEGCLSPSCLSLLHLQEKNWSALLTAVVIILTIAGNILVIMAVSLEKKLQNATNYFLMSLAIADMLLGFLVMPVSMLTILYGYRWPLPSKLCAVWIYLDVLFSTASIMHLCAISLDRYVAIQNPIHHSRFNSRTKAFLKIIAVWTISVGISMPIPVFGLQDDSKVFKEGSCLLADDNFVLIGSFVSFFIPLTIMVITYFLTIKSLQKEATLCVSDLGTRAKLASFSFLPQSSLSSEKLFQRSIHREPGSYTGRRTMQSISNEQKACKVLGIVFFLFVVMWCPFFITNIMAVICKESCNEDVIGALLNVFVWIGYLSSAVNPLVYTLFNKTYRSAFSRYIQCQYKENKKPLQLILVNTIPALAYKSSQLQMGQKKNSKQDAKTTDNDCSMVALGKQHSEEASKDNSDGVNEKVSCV
Chain of Muscarinic acetylcholine receptor M1 (Homo sapiens) (P11229 whole entry, looked up): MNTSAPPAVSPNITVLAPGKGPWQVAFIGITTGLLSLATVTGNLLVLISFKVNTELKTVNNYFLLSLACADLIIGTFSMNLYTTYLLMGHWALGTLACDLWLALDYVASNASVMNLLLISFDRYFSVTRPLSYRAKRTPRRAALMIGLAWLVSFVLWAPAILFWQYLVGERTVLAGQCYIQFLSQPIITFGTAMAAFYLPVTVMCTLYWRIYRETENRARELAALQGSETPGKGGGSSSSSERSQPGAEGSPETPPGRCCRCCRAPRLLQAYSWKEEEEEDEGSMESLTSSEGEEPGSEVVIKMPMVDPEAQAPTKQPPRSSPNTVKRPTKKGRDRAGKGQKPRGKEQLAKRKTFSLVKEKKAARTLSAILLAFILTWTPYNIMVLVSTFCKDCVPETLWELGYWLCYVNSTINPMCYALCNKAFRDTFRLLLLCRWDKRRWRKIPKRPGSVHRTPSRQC

Take `C=CCN1CC[C@]23CCCC[C@H]2[C@H]1Cc1ccc(O)cc13`: the Potency entry in assay [1], in assay [2], in assay [3], in [4], in [5] and in assay [6] was “inactive” throughout. Moreover, the Potency result in [7], in assay [8], in [9], in [10], in [11] and in assay [12] was “inactive” throughout. Also, the Potency entry in assay [13], in [14], in [15], in assay [16], in assay [17] and in assay [18] was “inactive” each time. Also, the Potency result in [19] is “inactive”.
In the case of `C#CCOC(C(=O)OCCN(C)C)(c1ccccc1)c1ccccc1`, the Potency result in [1], in assay [2], in assay [3], in assay [4], in [5] and in [6] was “inactive” in each case. In addition, the Potency entry in assay [7], in [8], in assay [9], in [10], in [11] and in [12] was “inactive” throughout. The Potency result in assay [20], in assay [14], in assay [15], in assay [16], in assay [17] and in assay [18] was “inactive” in each case. Further, the Potency entry in assay [19] is “inactive”.
Turning to `CN(C)N=O`, the Potency result in assay [1], in assay [2], in [3], in [4], in [5] and in assay [6] was “inactive” in each case. For the same compound, the Potency entry in assay [7], in [8], in [9], in assay [10], in [11] and in assay [12] was “inactive” each time. Moreover, the Potency result in assay [20], in assay [14], in assay [15], in [16], in [18] and in assay [19] was “inactive” in each case.
As for `CC1(C)C(C=C(Cl)Cl)C1C(=O)OC(C#N)c1cccc(Oc2ccccc2)c1` (configuration not stated), the Potency entry in assay [1], in assay [2], in assay [3], in assay [4], in assay [5] and in assay [6] was “inactive” each time. Moreover, the Potency entry in assay [7], in assay [8], in assay [9], in assay [10], in assay [11] and in assay [12] was “inactive” each time. Also, the Potency result in assay [20], in [14], in assay [15], in [16], in [17] and in assay [19] was “inactive” throughout.
With `CCOP(=O)(OCC)OCC`, the Potency entry in [1], in [2], in assay [3], in assay [4], in [5] and in assay [6] was “inactive” in each case. Also, the Potency result in [7], in assay [8], in assay [9], in assay [10], in [11] and in assay [12] was “inactive” throughout. Further, the Potency entry in assay [13], in [14], in assay [15], in assay [16], in assay [17] and in [18] was “inactive” throughout. The Potency result in [19] was “inactive”.
Regarding `CN(C)CCO`, the Potency entry in assay [1], in assay [3], in [4], in assay [5], in [6] and in [7] was “inactive” throughout. Further, the Potency entry in assay [8], in [9], in assay [10], in [11], in assay [12] and in [20] was “inactive” in each case. Also, the Potency entry in [14], in assay [15], in [16], in assay [17], in assay [18] and in [19] was “inactive” throughout. In assay [2], the Potency is 69.1 µM (active) and inactive.
With `Oc1ccc(Cl)cc1Cl`, the Potency entry in [1], in [2], in assay [3], in assay [4], in assay [5] and in assay [6] was “inactive” each time. Besides, the Potency result in assay [7], in assay [8], in [9], in [10], in assay [11] and in [12] was “inactive” in each case. The Potency result in [13], in [14], in assay [16], in assay [17], in [18] and in assay [19] was “inactive” throughout.
For `ClCC(Br)CBr` (configuration not stated), the Potency result in assay [1], in assay [2], in assay [3], in assay [4], in [5] and in assay [6] was “inactive” each time. For the same compound, the Potency result in assay [7], in assay [8], in assay [9], in assay [10], in [11] and in [12] was “inactive” in each case. In addition, the Potency entry in assay [20], in assay [14], in [15], in assay [17] and in [19] was “inactive” throughout.
